Source: PubChem
RAD52 anneal inh – RAD52 (human) annealing inhibition | AID 651710 | inhibition, % at 18.7 µM | P43351 | recombinant RAD52 DNA annealing, FRET fluorescence | 360,000 compounds, 0.46% hits;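 active = every replicate showing at least 50% inhibition; inconclusive = mean inhibition at least 50% but not in every replicate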
AF4-AF9 inh – blocks AF4 peptide binding to human AF9; P42568; AlphaScreen, biotin-AF4 peptide binding to FLAG-AF9; inhibition, % at 10 µM; 350,000 compounds, 0.47% hits; AID 651704;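 active = every replicate reaching a set inhibition limit, whatever the replicate mean, cut at about 25% in these data; inconclusive = mean inhibition reaches that limit but some replicates miss it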;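 also: 0% = plate neutral control median and 100% = total signal loss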
dFosB act-1 – activators of mouse delta FosB homodimer | purified delta FosB, TAMRA-CDK5 oligo fluorescence polarization; percent of positive-control signal above neutral wells | activation, % at 25 µM | 340,000 compounds, 0.99% hits | AID 493131;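 active = mean activation above about 17%, with every replicate also reaching it, limit read from the data, passing the limit was not always enough; inconclusive = only one of the two conditions met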
GSIS activator – GLuc luminescence reporter in INS-1E cells, primary screen for activators of glucose-dependent secretion of insulin | AID 743287 | activation, % at 16.6 µM | INS-1E GLuc reporter insulin secretion, 2-3 h | 370,000 compounds, 0.61% hits;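 active = lowest replicate activation of at least 40%, so every replicate reaches that level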;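 also: 0% = median of neutral control wells and 100% = median of IBMX positive control wells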
DENV2 CPE rescue – inhibitors of DENV2 cytopathic effect; DENV2-infected cells, cytopathic effect rescue, plate reader; CPE inhibition, % at 9.99 µM; 350,000 compounds, 1.7% hits; in the data active = CPE inhibition above about 20%, passing the limit was not always enough; inconclusive = no clear call, values can overlap the other calls; tested in BHK-21 cells;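 also: 0% = median of neutral control wells and 100% = median of positive control wells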
RAD54 inh – RAD54 (human) branch migration inhibition; Q92698; inhibition, % at 10.4 µM; AID 602329; 360,000 compounds, 0.14% hits; RAD54 Holliday junction branch migration, FAM/BHQ fluorescence;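 active = mean normalized replicate activity at least 40 and at least half of replicates scoring 40 or more; inconclusive = only one of the two criteria met; inactive = mean below 40 and under half of replicates reaching 40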;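 also: 0% = median of neutral control wells and 100% = median of positive control wells; inhibitors cause a drop in the FAM fluorescence signal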
Target sequence (Q92698 whole entry, looked up): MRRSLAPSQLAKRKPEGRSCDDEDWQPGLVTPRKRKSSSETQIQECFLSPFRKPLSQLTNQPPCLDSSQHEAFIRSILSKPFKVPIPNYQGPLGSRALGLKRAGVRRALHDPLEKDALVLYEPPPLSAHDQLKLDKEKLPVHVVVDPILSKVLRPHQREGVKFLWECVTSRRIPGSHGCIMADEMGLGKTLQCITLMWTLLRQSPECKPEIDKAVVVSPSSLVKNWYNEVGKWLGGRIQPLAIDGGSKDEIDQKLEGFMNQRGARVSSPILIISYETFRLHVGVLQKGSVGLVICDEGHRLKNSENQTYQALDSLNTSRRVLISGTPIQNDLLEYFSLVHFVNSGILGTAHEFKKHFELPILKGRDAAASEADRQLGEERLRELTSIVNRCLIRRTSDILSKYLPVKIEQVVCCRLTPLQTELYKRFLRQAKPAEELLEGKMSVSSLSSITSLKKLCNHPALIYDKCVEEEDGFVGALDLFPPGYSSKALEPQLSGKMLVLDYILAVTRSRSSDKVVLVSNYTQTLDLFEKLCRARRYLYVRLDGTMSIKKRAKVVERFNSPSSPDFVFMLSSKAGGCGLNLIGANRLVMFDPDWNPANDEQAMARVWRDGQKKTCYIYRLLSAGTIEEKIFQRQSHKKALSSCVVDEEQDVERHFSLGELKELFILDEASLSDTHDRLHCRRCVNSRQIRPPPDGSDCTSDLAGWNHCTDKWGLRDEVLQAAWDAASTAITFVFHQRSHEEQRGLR
dFosB act-2 – activators of mouse delta FosB homodimer DNA binding | AID 588690 | shares compounds with dFosB act-1 | purified delta FosB, TAMRA-CDK5 oligo fluorescence polarization; normalised: neutral wells 0, positive control 100 | activation, % at 24.9 µM | 2,400 tested, under 10 active;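 active = highest replicate activation at or above 34% and every replicate reaching that threshold; inconclusive = meets only one of the two criteria; inactive = meets neither criterion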;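 also: higher polarization means more probe DNA bound by delta FosB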
The depositor's hits bear a star; ? = inconclusive; . = no result given. This is a sample that favours compounds with a hit; in the whole collection about 3.1% have one here.

SMILES	RAD52 anneal inh	AF4-AF9 inh	dFosB act-1	GSIS activator	DENV2 CPE rescue	RAD54 inh	dFosB act-2
Cc1ccc(Nc2nnc(SCc3nc4ccccc4c(=O)[nH]3)s2)cc1	-13.7	-5.8	43.2*	22.3	3.6	6.6	-1.1
CC(C)NC(=O)N1[C@@H]2CN(C(=O)C3CCC3)c3ccccc3[C@@H]2[C@@H]1CO	4.0	1.0	.	-11.2	-3.3	-5.4	.
COc1ccc(Br)cc1/C=C/C(=O)OCC(=O)NCCc1ccc(S(N)(=O)=O)cc1	-15.4	2.5	21.8*	1.7	-3.5	2.5	3.9
Cc1ccc(CNc2ccc3nnc(-c4ccccc4)n3n2)cc1	-4.2	4.0	23.4*	5.0	-3.2	-11.2	5.1
COc1cccc(-c2nc(C(N)=O)c3[nH]c(=O)n(-c4cccc(Cl)c4)c3n2)c1OC	-8.9	-2.9	-23.5	4.0	-1.7	5.4	.
COc1ccccc1-c1cc(C(=O)Nc2ccc(F)cc2F)no1	.	.	24.8*	8.7	.	5.4	2.5
Oc1ccc(C[C@H]2CNC(=S)N2CC2CCCN2C[C@H](Cc2ccccc2)N2C[C@H](Cc3ccc(O)cc3)N(CCc3ccccc3)C2=S)cc1 (stereo partly drawn)	-72.5	-48.9	67.4*	10.8	0.0	5.0	1.3
CN1/C(=C\C(=O)COC(=O)CNC(=O)c2ccc3ccccc3c2)C(C)(C)c2ccccc21	-101.1	-2.2	33.7*	-17.6	1.7	-10.6	1.3
CC(=O)N(C)C[C@H]1[C@@H](c2ccc(-c3ccc(C#N)cc3)cc2)[C@@H](CO)N1C(C)=O	-8.1	-1.0	.	-0.7	-3.9	.	.
COc1ccccc1N1CCN(C2CCCN(C(=O)c3ccoc3C)C2)CC1 (stereo not drawn)	-13.1	1.2	-5.4	8.8	-0.6	8.5	.
CCOc1ccc(NC(=O)Cn2nnc(-c3ccccc3NC(=O)C3CC3)n2)cc1	.	.	59.8*	.	.	2.8	0.9
CCOc1ccccc1NC(=O)Cn1nc(-c2ccco2)ccc1=O	-7.4	2.7	-10.3	9.7	-0.8	-7.2	.
CCn1c2ccccc2c2cc(NC(=O)C(C)OC(=O)c3ccc(NC(=O)CC#N)cc3)ccc21 (stereo not drawn)	-14.5	1.5	17.6*	25.9	0.1	-8.6	6.7
O=C(Nc1cccc(O)c1)c1cc(-c2ccc3c(c2)OCO3)on1	-0.8	-0.4	32.5*	3.5	14.3	-6.2	-0.4
O=C(COc1coc(CN2CCCc3ccccc32)cc1=O)Nc1ccc([N+](=O)[O-])cc1	-56.3	-0.4	27.8*	-3.7	-9.1	6.1	6.8
O=C(COc1nncc2ccccc12)Nc1c(F)c(F)c(F)c(F)c1F	-21.9	-1.0	-1.8	-2.5	1.0	.	.
C[C@H]1CN([C@@H](C)CO)C(=O)c2cc(Br)cnc2O[C@@H]1CN(C)C(=O)C1CC1	.	.	.	24.8	.	.	.
O=C(Cc1ccc(Cl)cc1)NNC1CC(=O)N(c2ccc3ccccc3c2)C1=O (stereo not drawn)	9.3	-6.6	31.9*	25.4	?	0.4	2.6
CCOc1cccc(/C=C2/NC(=O)N(CC(=O)Nc3cccc(C)c3)C2=O)c1O	-86.0	-1.0	23.4*	13.8	-4.7	6.3	1.9
Cc1noc(C)c1S(=O)(=O)Nc1ccc2c(c1)C(=O)N([C@@H](C)CO)C[C@H](C)[C@@H](CN(C)Cc1ccncc1)OCCCC[C@H](C)O2	-3.5	2.3	.	4.2	0.5	-1.8	.
COc1cc(-c2cc(C(=O)Nc3cc(S(=O)(=O)N4CCOCC4)ccc3C)c3ccccc3n2)cc(OC)c1OC	-4.3	-8.3	43.5*	-10.7	6.4	13.9	2.3
C[C@@H]1CN([C@@H](C)CO)C(=O)c2cc(-c3ccccc3)cnc2O[C@@H]1CN(C)C(=O)Nc1ccccc1	.	.	.	0.6	-2.6	6.8	.
COc1cccc(S(=O)(=O)Nc2ccc3c(c2)C(=O)N(C)C[C@@H](OC)[C@H](C)CN[C@@H](C)CO3)c1	-14.8	-2.7	.	-4.1	-3.9	2.0	.
CC(=O)Nc1ccc(NC(=O)COC(=O)c2ccc(S(=O)(=O)N(C)c3ccccc3)cc2)cc1	-14.5	-0.6	37.6*	.	-6.9	0.0	0.4
CN(C)C(=O)C[C@H]1C[C@@H]2c3cc(NC(=O)C4CCC4)ccc3O[C@@H]2[C@H](CO)O1	-1.5	0.0	.	1.9	1.2	0.1	.
SMILES	RAD52 anneal inh	AF4-AF9 inh	dFosB act-1	GSIS activator	DENV2 CPE rescue	RAD54 inh	dFosB act-2
C[C@@H]1CN([C@H](C)CO)C(=O)Cc2cc(NS(=O)(=O)c3ccccc3)ccc2O[C@@H]1CN(C)C(=O)Nc1ccccc1	-12.2	-3.9	.	7.1	12.4	0.5	.
Cc1nn(Cc2ccc(Cl)cc2Cl)c(C)c1NC(=O)Cn1nc([N+](=O)[O-])c(Cl)c1C	.	.	43.6*	.	.	.	0.7
CCOc1ccc(CCNC(=O)CSCc2ccc(C)cc2)cc1OCC	-2.6	-2.3	-3.1	-32.6	18.6	.	.
CCCCN(C(=O)c1cc(Cl)nc2ccccc12)c1c(N)n(Cc2ccccc2)c(=O)[nH]c1=O	-11.0	-2.1	26.5*	-11.4	0.6	-3.9	-1.3
O=C(CCCC(=O)Nc1ccccc1Br)N/N=C/c1c(F)cccc1Cl	-9.6	0.6	26.6*	11.3	3.4	4.6	4.9
C[C@H](CO)N1C[C@H](C)[C@H](CN(C)CC2CCCCC2)OCCCC[C@H](C)Oc2ccc(NC(=O)Nc3ccc4c(c3)OCO4)cc2C1=O	30.9	-18.9	.	-22.5	-18.3	4.9	.
CC(C)NC(=O)Nc1ccc2c(c1)CC(=O)N([C@H](C)CO)C[C@@H](C)[C@H](CN(C)CC1CCCCC1)O2	3.8	1.8	.	-1.8	3.9	-1.6	.
O=C(COC(=O)c1cc(S(=O)(=O)Nc2ccccc2Cl)ccc1O)Nc1nc2ccccc2s1	-17.4	-4.6	32.3*	-28.8	2.3	.	6.8
COc1ccc(-c2noc(CSc3nc(N)c(-c4ccccc4)c(=O)[nH]3)n2)cc1	4.7	7.0	61.6*	6.3	15.5	13.4	-1.2
COc1ccc(NC(=O)Nc2cccc3c2O[C@@H](CN(C)S(=O)(=O)c2cn(C)cn2)[C@H](C)CN([C@H](C)CO)C3=O)cc1	6.1	-1.0	.	24.8	-18.9	2.4	.
O=C(O)c1cc(-c2ccncc2)nc2ccc(S(=O)(=O)N3CCOCC3)cc12	.	.	-10.3	.	.	1.3	.
CC1CC(C)CN(S(=O)(=O)c2ccc(C(=O)Nc3sccc3C(N)=O)cc2)C1 (stereo not drawn)	-16.2	-0.7	28.6*	9.4	-1.6	0.5	1.9
CCn1nc(NC(=O)c2ccccn2)c2cc3cc(C)ccc3nc21	.	.	20.8*	.	.	-4.4	-3.6
CC(C)c1cn(CC[C@H]2CC[C@H](NC(=O)Nc3cc(Cl)cc(Cl)c3)[C@@H](CO)O2)nn1	3.2	0.7	.	-13.0	-3.2	-0.5	.
COc1cc(C(=O)N2CCN(C3CCCCC3)CC2)cc(OC)c1OC	1.9	-1.4	-5.3	18.7	-2.8	3.3	.
CCOc1cc2[nH]c(=O)n(CCc3ccc(OC)c(OC)c3)c(=O)c2cc1OCC	.	.	25.3*	17.7	.	7.0	-13.3
O=C(CCc1nc2ccccc2[nH]1)Nc1ccccc1	.	.	-1.6	.	.	-10.2	.
